Measured values from ChEMBL document CHEMBL1961873, “Compounds: GSK PKIS; Assays: Nanosyn kinase panel” (2012).

Molecular target: Dual specificity protein kinase CLK3 (Homo sapiens) (UniProt P49761)
Settings: at 1 µM
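Note: each value is the mean inhibition of CLK3.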

Chain of Dual specificity protein kinase CLK3 (Homo sapiens) (P49761 whole entry, looked up): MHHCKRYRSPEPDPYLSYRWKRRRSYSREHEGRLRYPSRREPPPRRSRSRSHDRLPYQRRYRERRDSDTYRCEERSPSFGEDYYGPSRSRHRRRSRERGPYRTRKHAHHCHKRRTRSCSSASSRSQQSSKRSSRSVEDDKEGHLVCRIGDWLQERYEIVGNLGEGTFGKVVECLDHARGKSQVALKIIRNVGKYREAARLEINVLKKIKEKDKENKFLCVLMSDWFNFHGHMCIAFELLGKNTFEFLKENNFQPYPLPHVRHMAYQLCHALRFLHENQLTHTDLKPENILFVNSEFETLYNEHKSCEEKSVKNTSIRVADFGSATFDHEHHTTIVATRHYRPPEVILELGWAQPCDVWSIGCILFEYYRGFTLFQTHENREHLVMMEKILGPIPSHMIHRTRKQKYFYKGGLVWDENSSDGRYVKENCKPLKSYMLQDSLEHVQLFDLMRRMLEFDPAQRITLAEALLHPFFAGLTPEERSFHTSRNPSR

Row | Compound | inhibition [%]
1 | CS(=O)(=O)CCNCc1cc(-c2cc3c(Nc4ccc(OCc5cccc(F)c5)c(Cl)c4)ncnc3s2)cs1 | 0.02
2 | CCC(=O)Nc1ccc(C)c(-c2ccc(C(=O)NCC3CC3)cc2)c1 | -0.21
3 | COc1cc(Nc2ncc3c(C)nc(-c4cccc(C(F)(F)F)c4)n3n2)cc(OC)c1OC | 2.91
4 | Fc1ccc(-c2nc3n(c2-c2ccncc2)CCS3)cc1 | -2.32
5 | NC(=O)c1cc(-c2ccncc2)cc(-c2ccccc2)c1N | 2.34
6 | CCc1nccc2c1nc(-c1nonc1N)n2CC | 2.23
7 | CN(C)c1ccc2c(c1)/C(=C/Nc1ccc(S(N)(=O)=O)cc1)C(=O)N2 | 3.39
8 | CS(=O)(=O)CCNCc1ccc(-c2ccc3ncnc(Nc4ccc(OCc5ccccc5)c(Br)c4)c3c2)o1 | -3.65
9 | Cc1nnc(-c2ccc(C)c(-c3ccc(C(=O)NCc4ccc(Cl)cc4)cc3)c2)o1 | -1.79
10 | Cc1ccc(C(=O)NC2CCC2)cc1-c1ccc(C(=O)NCC2CC2)cc1 | 1.28
11 | Clc1ccc(CNc2nccc(-c3cnn4ncccc34)n2)cc1 | 6.69
12 | c1ccc(-c2n[nH]cc2-c2ccnc(-c3ccc(OCCN4CCOCC4)cc3)c2)nc1 | 0.55
13 | CCS(=O)(=O)c1ccc(OC)c(Nc2ncc(-c3cccc(-c4ccccc4F)c3)o2)c1 | 13.9
14 | COc1cc2ncn(-c3cc(OCc4cccs4)c(C(N)=O)s3)c2cc1OC | 0.59
15 | O=C1Nc2ccccc2/C1=C/Nc1ccc(-n2cncn2)cc1 | 1.52
16 | C/C(Nc1ccc(S(N)(=O)=O)cc1)=C1/C(=O)Nc2ccccc21 | 1.28
17 | CCc1cccc(CC)c1/C=C/c1cncc(C(=O)NC)c1 | 1.66
